Laboratory results: PubChem BioAssay AID720532 (National Center for Advancing Translational Sciences (NCATS), 2013)
Several values for one entry are separate records, joined by “and”; a condition that tells them apart may be missing. Equal values may be shown once. The campaign covered roughly 18,000 compounds. About 1,200 (6.7%) were called active. Roughly 16% stayed inconclusive and do not appear here. Calls follow the shape of the full dose curve; tested in HEK293 cells. The sample as a whole holds a higher share of actives than the screen did. Bridge positions count the residues as written; N and C are the ends. Peptide text beside a SMILES is read from it.

Experiment: qHTS for Inhibitors of binding or entry into cells for Marburg Virus
Conditions: Marburg virus pseudotype entry/binding inhibition, cell-based; series mostly up to 49.2 µM; activity change, negative = inhibition: at the top concentration
% is scaled to controls: 0 for no effect and ±100 for the full control effect; potency is read from the fitted curve at half-maximal effect.

Compound | activity change, negative = inhibition | Potency
Oc1ccc(-c2c(-c3ccccc3)nn3c(C(F)(F)F)cc(C(F)(F)F)nc23)cc1 | 2.41% (inactive) | –
Cc1ccc(NC(=O)O[C@@H]2C(=O)c3cc(Br)ccc3O[C@H]2c2ccc3c(c2)OCO3)cc1Br | 6.25% (inactive) | –
COC(=O)CC1c2ccccc2C(Cc2ccc(OC)cc2)=C(C)N1C(=O)OC (stereo not drawn) | 0.314% [at 8.59 µM] (inactive) and -19% [at 8.59 µM] (inactive) | –
CCOC(=O)Cn1c(=O)sc2cccc(Cl)c21 | 17.7% (inactive) | –
CC(=O)OC[C@H]1O[C@H](C#CC2=CCCCC2)C=C[C@H]1OC(C)=O | -20.8% [at 8.59 µM] (inactive) | –
COCCN1C(=S)NC(c2cccc(F)c2)C(C(=O)OC)=C1C (stereo not drawn) | 20.9% [at 8.59 µM] (inactive) | –
CC1=C(/C=C/C(C)=C/C=C/C(C)=C/C=C/C=C(C)/C=C/C=C(C)/C=C/C(=O)[C@]2(C)C[C@@H](O)CC2(C)C)C(C)(C)C[C@H](O)C1 | 10.2% (inactive) | –
COC(=O)[C@@H]1CC2=CC(=O)CC[C@]2(C)[C@@]23O[C@@H]2C[C@@]2(C)[C@@H](CC[C@@]24CCC(=O)O4)[C@H]13 | -2.79% (inactive) | –
COc1ccc(-c2nc3c(c4c2C[C@H](c2ccccc2)OC4)CN(C(=O)C2CC2)CC3)c(C)c1 | -29.5% [at 8.59 µM] (inactive) and -8.72% [at 8.59 µM] (inactive) | –
C=CCN(Cc1ccc([N+](=O)[O-])cc1)S(=O)(=O)C=C | inactive | –
C[C@@H](O)[C@@H]1NC(=O)[C@H](CCCCN)NC(=O)[C@H](Cc2c[nH]c3ccccc23)NC(=O)[C@H](Cc2ccccc2)NC(=O)[C@H](Cc2ccccc2)NC(=O)[C@H](CC(N)=O)NC(=O)[C@H](CCCCN)NC(=O)[C@@H](NC(=O)[C@@H]2CCCN2)CSSC[C@@H](C(=O)N[C@@H](CCCCN)C(=O)O)NC(=O)[C@H](CO)NC(=O)[C@H](CO)NC(=O)[C@H](Cc2ccccc2)NC1=O (H-PCKNFFWKTFSSCK-OH; disulfide 2-13) | 9.81% (inactive) | –
N#Cc1ccc2c(c1)C[C@]1(CCCCN3C(=O)c4ccccc4C3=O)OC3=C(C(=O)OC4(CCCCC4)C3)[C@H]2O1 | 9.87% [at 8.59 µM] (inactive) | –
CC[N+](C)(CC)CCC[n+]1c(-c2ccccc2)c2cc(N)ccc2c2ccc(N)cc21 | – | 7.08 µM (active) and 2.82 µM (active)
C#C[C@]1(O)CC[C@H]2[C@@H]3CCC4=C/C(=N/O)CC[C@@H]4[C@H]3CC[C@@]21CC | 23.7% (inactive) | –
Cc1cc2oc(=O)cc(-c3ccccc3)c2c(C)c1-c1ccc(OC(F)(F)F)cc1 | -4.07% (inactive) | –
CC(C)(O)CCC(O)[C@@](C)(O)C1CC[C@]2(O)C3=CC(=O)C4CC(O)C(O)C[C@]4(C)C3CC[C@]12C (stereo partly drawn) | 7.71% (inactive) | –
COC(=O)CC=C[C@@H](C)[C@H](NC(=O)OCC(Cl)(Cl)Cl)c1ccccc1 | 0.224% [at 8.59 µM] (inactive) | –

Compound | activity change, negative = inhibition | Potency
Cc1ccc(-c2ccc(C(=O)N3CCc4nnc(CNC(=O)c5ccccc5)n4CC3)cc2)cc1 | -24% (inactive) | –
CCCC[C@]12Cc3cc(C#N)ccc3[C@H](O1)c1c(cc(-c3ccccc3)oc1=O)O2 | 9.58% [at 8.59 µM] (inactive) | –
CC(Nc1oc(-c2ccccc2)nc1-c1ccccc1)c1ccccc1 (stereo not drawn) | inactive | –
CCN1C(=S)NC(c2cccc(C(F)(F)F)c2)C(C(=O)OC)=C1C (stereo not drawn) | 95.8% [at 8.59 µM] (inactive) | –
COc1ccc(-c2c(C)cc3oc(=O)cc(-c4ccccc4)c3c2C)cc1F | 0.588% (inactive) | –
COc1ccc([C@]23Cc4cc(OC)c(OC)cc4[C@H](O2)c2c(cc(C)oc2=O)O3)cc1 | 8.88% [at 8.59 µM] (inactive) | –
C[C@H]1[C@H](c2ccccc2)Oc2cc(Br)ccc2S(=O)(=O)N1Cc1cccc(F)c1 | -22.6% (inactive) | –
O=C(C1CCCCC1)N1C[C@@H](n2cc(C3CC3)nn2)[C@@H](O)C[C@@H]1c1ccccc1 | -1.69% (inactive) | –
CCCN(CCc1ccccc1)C1CCc2c(O)cccc2C1 (stereo not drawn) | – | 35.5 µM (active)
CC/C=C\C/C=C\C/C=C\C/C=C\C/C=C\C/C=C\CCC(=O)NCCc1ccc(O)c(O)c1 | 11.2% (inactive) | –
CCOC(=O)CN1C(=O)NC(c2cccs2)C(C(=O)OC)=C1C (stereo not drawn) | -16.9% [at 8.59 µM] (inactive) | –
Cc1ccc(S(=O)(=O)N2CCC(=O)N([C@H](COCc3ccccc3)Cc3ccccc3)CC2)cc1 | 6.8% (inactive) | –
CCOC(=O)[C@@]12C3[C@@H](CCN3C(=O)N[C@@H]1c1ccccc1)[C@@H]2C (stereo partly drawn) | -11.3% [at 8.59 µM] (inactive) | –
C[C@@]12CC[C@H]3[C@@H](CC[C@]4(O)C[C@H](O)CC[C@@]34C=O)[C@]1(O)CC[C@@H]2C1=CC(=O)OC1 | – | 1 µM (active)
CC[C@H](C)[C@H](NC(=O)[C@H](Cc1ccc(O)cc1)NC(=O)[C@@H](NC(=O)[C@H](CCCN=C(N)N)NC(=O)[C@@H](N)CC(=O)O)C(C)C)C(=O)N[C@@H](Cc1cnc[nH]1)C(=O)N1CCC[C@H]1C(=O)N[C@@H](Cc1ccccc1)C(=O)O | 2.69% (inactive) | –
CC(C)(C)OC(=O)N1CCC(C(=O)Nc2cccc(C(=O)NCCc3ccccc3)c2)CC1 | 27.7% (inactive) | –
